Source: PubChem BioAssay (several laboratories)
Most compounds without a hit are left out; they make up all but 12% or so of the library.
INS promoter inh = inhibitors of insulin promoter-driven GFP, primary screen, imaging, TRM-6 cells (human fetal islet line), eGFP reporter, cell count. reporter expression induced with tamoxifen. inhibition, % at 2 µM. 130,000 compounds, 0.9% hits;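 active means inhibition above the mean plus 3 SD, with well images judged a real hit on visual review, cut at about 60% in these data, passing the limit was not always enough; inconclusive means inhibition over the cutoff but images rejected on review; inactive means inhibition not above the cutoff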
ROMK mod = ROMK potassium channel modulators, primary screen, cell-based, thallium flux, MLSMR library. ATP-sensitive inward rectifier potassium channel 1 (Homo sapiens), P48048. 130,000 compounds, 2% hits. AID 1918, 2009. Tet-inducible ROMK, thallium flux fluorescence; actives lie on both sides. B-score at 10 µM;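 active means signal ratio slope over the read window, or its plate-corrected B-score, at least 3 SD from the plate mean, either direction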;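 further: B-score of the F/F0 ratio slope over 7 to 12 s after thallium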
Target sequence (P48048 whole entry, looked up): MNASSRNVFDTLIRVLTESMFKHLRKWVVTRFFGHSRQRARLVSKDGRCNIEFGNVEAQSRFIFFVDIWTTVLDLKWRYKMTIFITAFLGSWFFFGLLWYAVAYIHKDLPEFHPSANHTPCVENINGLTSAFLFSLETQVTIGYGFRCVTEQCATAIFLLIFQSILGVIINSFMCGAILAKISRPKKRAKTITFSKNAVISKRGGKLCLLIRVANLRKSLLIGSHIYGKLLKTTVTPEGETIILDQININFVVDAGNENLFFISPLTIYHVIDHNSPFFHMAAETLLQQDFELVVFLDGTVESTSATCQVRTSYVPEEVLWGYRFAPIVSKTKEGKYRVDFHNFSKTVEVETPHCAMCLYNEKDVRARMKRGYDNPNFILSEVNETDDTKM
L major viab = Leishmania major promastigote growth inhibition, primary screen | Leishmania major promastigotes, resazurin fluorescence viability | 200,000 compounds, 9% hits | AID 1063, 2008 | inhibition, % at 10 µM; in the data active means inhibition above about 50%;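 further: promastigotes grown with compound for 44 hours at 28 °C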
WT yeast gro inh = growth inhibition of WT strain, primary screen, mitochondrial fusion inhibitor project, WT and mutant strains, chemical genetic | mitochondrial fusion phenotypic screen | inhibition, % at 10 µM | 190,000 compounds, 2.1% hits; in the data active means inhibition above about 58%; tested in S. cerevisiae
Insulin prom up = insulin promoter activators in MIN6 cells, imaging, high-content screening, mouse beta cells; z-score at 5 µM; 190,000 compounds, 0.3% hits; MIN6 insulin promoter-GFP reporter; active compounds read high;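 active means z-score above 3 at 5 µM with at least 500 cells counted in the well; inconclusive means wells under 500 cells, flagged as cytotoxic or low count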
Cl transport mod = KCC2 cotransporter modulators, thallium flux, primary screen, cell-based, HEK293 KCC2, FluoZin-2 fluorescence, MLSMR. 190,000 compounds, 2.2% hits. B-score of Tl+ flux slope (higher = more flux/activation; lower = inhibition) at 10 µM. KCC2 cells, thallium flux FluoZin-2 fluorescence. Solute carrier family 12 member 5 (Homo sapiens), Q9H2X9. AID 1456, 2008;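 active means thallium flux slope and its plate-corrected score both differing from the plate sample mean at a set confidence after two filtering rounds, in either direction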;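 further: slope of fluorescence scaled to starting intensity during 10 to 20 s after thallium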
ROMK hit retest = ROMK channel modulator hit retest, confirmation, cell-based, thallium flux, duplicate, resupplied hits | shares compounds with ROMK mod | fluorescence ratio; active compounds read low | normalized thallium flux (F/F0 slope) at 10 µM | 3,000 compounds, 54% hits | AID 1917, 2009;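 active means Flux at 10 µM at least 3 SD below or above vehicle control mean in one or both replicates; inconclusive means no clear call, values can overlap the other calls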
The depositor's hits bear a star; i = inactive; ? = inconclusive; . = not tested or not shown.

SMILES	INS promoter inh	ROMK mod	L major viab	WT yeast gro inh	Insulin prom up	Cl transport mod	ROMK hit retest
Nc1nc(SCC(=O)c2ccc(Br)s2)n[nH]1	-10.0	-0.164	0.5	16.0	.	0.149	.
CC(C)CC(NC(=O)c1ccccc1)C(=O)N/N=C/c1ccco1 (stereo not given)	-6.7	0.956	-4.4	-10.3	0.28	0.00504	0.0856
CC(C)Cn1cc(C(=O)NC2CCN(Cc3ccccc3)CC2)c2c3ccccc3n(C)c2c1=O	.	-2.16*	23.3	2.6	-3.06	.	0.0683*
CCOC(=O)Cc1csc(NC(=O)c2csc3c2CCCC3)n1	26.3	.	7.1	54.0	-0.47	-0.739	0.0699
O=C(C1CCCO1)N1N=C(c2ccc(Br)cc2)CC1c1ccco1 (stereo not given)	11.1	-3.36*	28.8	20.6	-0.95	-0.623	0.0585*
CCN1CCC2(CC1)N=C(c1ccc(F)cc1)C(=S)N2	14.3	.	-5.6	2.3	.	0.00361	.
O=C(C[n+]1cc(-c2ccc(Cl)cc2)n2c1CCC2)Nc1nc(-c2ccc(F)cc2)cs1	.	-5.82*	.	.	0.23	-3.07	0.0506*
CCN(CC)c1ccc(NC(=O)c2ccc(=O)[nH]c2)cc1S(=O)(=O)Nc1ccccc1OC	-60.0	2.4	1.2	24.2	1.2	0.152	.
COc1ccc(S(=O)(=O)NC(CC(=O)NCc2ccco2)c2ccco2)cc1 (stereo not given)	21.4	.	1.1	-10.0	-0.2	0.0118	.
Cn1c(C(=O)Nc2ccc3c(c2)OCO3)cc2c(=O)n(C)c3ccccc3c21	.	.	-6.3	9.5	-0.54	0.00147	.
Cc1ccc(N/C(=N/S(=O)(=O)c2cccs2)c2ccccc2)c(C)c1	-92.9	.	8.8	-6.1	-1.37	-0.836	.
C=CCOC(=O)C1=C(C)NC(=O)NC1c1cn(-c2ccccc2)nc1-c1cccs1 (stereo not given)	-100.5	-3.03*	14.4	7.7	0.35	-0.0828	0.0612*
CC(NC(=O)c1cc(=O)[nH]c2ccc(Br)cc12)c1ccccc1 (stereo not given)	-45.5	0.116	-4.4	-0.7	-0.43	0.0189	.
O=C(CN1CCN(S(=O)(=O)c2ccc(Cl)s2)CC1)N1CCOCC1	.	-3.15*	.	.	0.13	-0.981	0.0761
O=S(=O)(c1ccc(Cl)cc1)N1CCNCC1	.	0.563	6.1	3.5	-0.93	0.345	.
CNc1ccccc1C(C)(C)c1ccn[nH]1	.	0.225	6.0	4.4	0.62	0.879	.
Cn1c(=O)[nH]c(=O)c2c1nc(CN1CCOCC1)n2CCCO	45.5	1.24	-8.1	11.1	.	0.837	.
Cc1ccccc1-c1cc(C(=O)n2cccn2)c2cc(Cl)ccc2n1	.	0.402	-10.8	-3.2	-0.38	.	.
O=[N+]([O-])c1ccc2c(c1)/C(=N\O)c1ccccc1-2	.	-2.87*	.	.	-0.4	0.194	?
Clc1ccccc1OCc1nnc(-c2ccccc2)o1	.	-0.122	-7.3	-15.6	0.18	-2.49	.
O=C(CCl)N(c1ccccc1)c1ccccc1	.	-5.4*	77.2*	-11.5	-0.55	3.67	0.0533*
Cc1nnc(SCc2c(Cl)cccc2Cl)n(N)c1=O	.	-2.94*	5.7	14.5	-0.22	-1.24	0.0612*
C1CN(c2nc3nonc3nc2N2C[C@H]3CC[C@H]2C3)CCS1	.	1.4*	3.2	-16.9	0.67	1.41	0.0746
CCCCNC(=O)CN(c1cc(C(F)(F)F)ccc1Cl)S(C)(=O)=O	?	.	-3.2	16.8	0.38	0.0586	.
CCOc1ccc(NC(=O)C2CCC(N3C(=O)C4CC=CCC4C3=O)CC2)cc1 (stereo not given)	.	-0.457	3.4	19.1	.	-0.364	.
SMILES	INS promoter inh	ROMK mod	L major viab	WT yeast gro inh	Insulin prom up	Cl transport mod	ROMK hit retest
Cc1cc(O)c(/C=N/Nc2ccccc2Cl)c(=O)o1	.	.	8.2	12.6	0.94	0.0463	.
COc1ccc(/C=C/C(=O)Nc2cccc(C(C)=O)c2)cc1	8.1	1.35*	85.5*	-27.7	-0.04	-0.557	?
O=C(Nc1ccc(F)cc1)N1CCN(C/C=C/c2ccccc2)CC1	33.3	.	29.2	2.1	-0.45	0.686	.
CNC(=O)Cn1c(C)cc(=O)c2cccc(OC)c21	.	.	.	.	-0.2	0.071	.
O=c1[nH]c(C(F)(F)F)nc2c1nnn2Cc1ccccc1F	-2.7	3.41*	-5.1	-10.6	-0.15	-0.463	0.0775
O=c1c2ccccc2nnn1CSc1nnc(C2COc3ccccc3O2)n1-c1ccccc1 (stereo not given)	-57.7	-2.94*	8.6	27.4	0.09	-1.44	0.0417*
O=c1c2ccccc2sn1-c1nccs1	38.9	-3.71*	11.0	36.9	0.02	0.876	0.0709
N/C(=N\OC(=O)COc1ccc2ccccc2c1Br)c1ccncc1	.	0.0727	3.7	5.3	-0.41	-1.02	.
CCCCn1c(SCC(N)=O)nc2c(sc3ccccc32)c1=O	0.0	-0.775	8.0	17.8	0.82	0.599	.
CN(C(=O)COC(=O)COc1ccc(Cl)cc1)C1CCCCC1	-30.8	.	-2.5	20.1	0.15	-0.0667	0.0743
O=S(=O)(/N=C(/Nc1cccc2ccccc12)c1ccccc1)c1cccs1	10.0	.	43.1	25.1	-0.05	-0.012	0.0604*
Cc1cc(C)cc(NC(=O)C(Nc2ccccc2)c2ccccc2)c1 (stereo not given)	-78.6	0.000486	28.0	40.5	-0.59	0.112	.
O=C(NCCN1CCOCC1)c1ccccc1[N+](=O)[O-]	.	3.05*	8.9	-0.5	0.51	.	0.0889
N#Cc1c(N)n[nH]c1-c1cc2c([nH]1)CCCC2	30.8	.	11.6	-2.1	0.49	0.022	.
O=C(Nc1cccnc1)c1ccc(Cl)c(S(=O)(=O)N2CCCCCC2)c1	3.0	.	11.8	11.3	0.13	-1.04	?
COc1cc(/C=C2/C(=O)NN(c3ccc(Cl)cc3)C2=O)ccc1OC(=O)c1ccco1	21.1	-3.3*	51.8*	4.9	-0.34	-0.645	0.0708
COc1ccc(CCC(C)Nc2ccc(F)c(F)c2)cc1 (stereo not given)	.	-0.0954	4.8	43.0	-0.13	0.359	.
CCn1cc(C(=O)OCC(=O)c2cc(C)n(-c3ccc(OC(F)F)cc3)c2C)c(=O)c2ccc(C)nc21	.	-3.21*	-10.2	48.9	.	-2.55	0.0627*
N#Cc1c2ccc(OCC(N)=O)cc2n2ccccc12	-60.0	-3.19*	22.9	3.5	0.15	-0.97	0.0508*
c1ccc(-c2csc3ncnc(NCc4ccccn4)c23)cc1	.	.	.	.	-1.29	-2.71	0.0558*
Cc1csc(NC(=O)C2CCCC2)n1	28.1	0.0455	-2.6	0.8	1.48	0.469	.
COc1cc2c(cc1OC)C(C)N(C(=O)c1cc3c(=O)oc4ccc(C)cc4c3s1)CC2 (stereo not given)	-25.0	0.24	0.7	37.3	-1.3	0.602	.
